Assay outcomes: PubChem, National Center for Advancing Translational Sciences (NCATS)
D1 PAM = human D1 dopamine receptor positive modulation. P21728. HEK293 TREx D1 cells, calcium flux, dopamine EC20 potentiation. potentiation, % at 10 µM. 360,000 compounds, 0.036% hits; in the data active = potentiation above about 30%; note: 0% is about no effect
TRHR agonist = TRH receptor (human) agonism; P34981; TRHR cells, calcium flux fluo-8, FDSS agonist mode; activation, % at 2 µM; 360,000 compounds, 0.18% hits; AID 493084; note: 0% is about no effect
Target sequence (P34981 whole entry, looked up): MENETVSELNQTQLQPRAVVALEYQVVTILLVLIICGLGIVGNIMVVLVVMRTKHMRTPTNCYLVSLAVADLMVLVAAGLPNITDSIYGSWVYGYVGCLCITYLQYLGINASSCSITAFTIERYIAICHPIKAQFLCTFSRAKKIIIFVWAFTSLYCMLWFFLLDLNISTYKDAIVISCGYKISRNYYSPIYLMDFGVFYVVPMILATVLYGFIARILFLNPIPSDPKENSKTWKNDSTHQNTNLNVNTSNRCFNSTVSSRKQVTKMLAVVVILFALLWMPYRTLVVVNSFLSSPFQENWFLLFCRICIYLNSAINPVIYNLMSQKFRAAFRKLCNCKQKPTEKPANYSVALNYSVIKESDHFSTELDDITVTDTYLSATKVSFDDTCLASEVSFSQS
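In this calcium-flux screen, cells bearing human TRHR are dye-loaded with fluo-8, baselined for 10 cycles, then exposed to library compounds; positive kinetic calcium responses during the agonist phase mark hits, with TRH as control.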
TRHR PAM = allosteric enhancers of human TRH receptor; P34981; 360,000 compounds, 0.66% hits; TRHR cells, fluo-8 calcium fluorescence, EC20 TRH enhancement; enhancement, % at 2 µM; in the data active = enhancement above about 30%; note: 0% is about no effect
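Enhancer read-out: after compound pinning and an initial kinetic agonist-mode read, an EC20 of TRH (10 nM final) was injected and fluo-8 calcium signal (Ex 480/Em 530) followed at 1 s/cycle for 100 cycles in TRHR-expressing cells.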
D1 antagonist = blocks dopamine activation of the human D1 receptor; P21728; HEK293 TREx D1 cells, calcium flux, dopamine EC80; stronger effect = lower value; activity change, negative = inhibition, % at 10 µM; 360,000 compounds, 3.2% hits; AID 504652; in the data active = activity change below about -30%; note: % is set by controls: 0 for no effect and ±100 for the full control effect
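Cells carrying a force-coupled, tetracycline-inducible human D1 receptor report calcium flux. Each well gets a 10 s baseline, compound with 180 s monitoring, then an EC80 dopamine stimulus with a second 180 s kinetic read.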
Epigenetic derep = regulators of epigenetic silencing causing reporter derepression in mouse cells | murine LDR cells, GFP reporter derepression, 30 h | Potency, µM (doses to about 53.9 µM), inactives show top-dose GFP activation, actives largely listed as activators | 280,000 compounds, 0.2% hits; active = well fitted activation curve with a large enough effect; inconclusive = small, poorly fitted or top-dose-only effect; note: potency is the fitted concentration of half-maximal effect; % of control where 0% means no effect; nearly all actives have a fitted effect of over 60% in size
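Readout is the number of GFP-expressing murine LDR cells, counted by cytometry following washing. Cells were treated with compound for 30 h at 37 C; the stably integrated CMV-GFP locus is normally silent.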
D1 ag = human D1 receptor agonism; P21728; HEK293 T-REx D1 cells, calcium flux, agonist mode; activation, % at 2 µM; 360,000 compounds, 1% hits; AID 504660; note: 0% is about no effect
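Agonism was scored from calcium flux recorded over 180 s (1 read/s) after pintool compound addition, following a 10-cycle baseline. Cells were inducible force-coupled HEK293 TREx D1, plated overnight at 30 C and loaded with no-wash calcium dye.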
Numbers without * were called inactive; ? = inconclusive; . = not tested or not shown; ! = a repeat was not active; [ ] = remark or other dose. An excerpt weighted towards active compounds, which were near 4.6% of everything screened. Cut-off read from the data, not from the text of the source, unless noted: active = activation above about 30%; inactive = the rest.

SMILES	D1 PAM	TRHR agonist	TRHR PAM	D1 antagonist	Epigenetic derep	D1 ag
CC(NC(=O)c1ccco1)C(=O)N1CCN(c2ccccc2)CC1 (centres undefined)	-1.8	1.3	-3.3	-29.4	.	0.5
Cn1c(-c2nonc2N)nc2ccccc21	0.6	0.1	-6.2	6.5	.	2.9
C#CCn1c(-c2cccs2)nc2ccccc21	-5.0	0.6	31.7*	22.6	-0.1%	2.3
COc1ccc(C(=O)NNC(=O)C2CCCO2)cc1 (centres undefined)	-3.0	-0.6	-1.8	-31.2*	0.0%	0.3
Cc1cnc(NC(=O)c2ccc3c(c2)C(=O)N(Cc2cccnc2)C3=O)s1	-1.9	0.1	-1.4	-32.9*	.	2.3
CC(C)(C)c1cc(C(F)(F)F)nc(SCCCNC(=O)c2ccco2)n1	-3.2	0.0	14.4	-38.3*	-0.2%	18.6
O=C(CC1Oc2ccccc2NC1=O)NCc1ccccc1 (centres undefined)	-0.2	-0.3	0.2	-18.5	1.7%	0.3
Cc1cc(C)c(S(=O)(=O)NCC(c2ccc(N(C)C)cc2)N2CCc3ccccc32)c(C)c1 (centres undefined)	0.3	-0.9	2.0	14.0	10.0%	0.0
COc1ccc(CCC(=O)N2CCCc3ccccc32)cc1	-1.9	-0.4	11.7	-37.0*	.	-2.1
COc1cc2[nH]c(C(=O)N3CCc4ccccc4C3)cc2c(OC)c1OC	-3.0	-0.2	9.2	1.4	.	1.2
COc1ccc2c(c1)c1c(c(=O)n(Cc3ccccc3)c(=O)n1CC(=O)Nc1ccc(C)cc1C)n2C	-1.4	-0.5	3.0	-65.3*	-0.5%	-1.0
CSc1ccccc1NC(=O)c1ccccc1	-6.6	0.1	7.2	-32.0*	-5.7%	0.0
Cc1nonc1OCCN1CCN(c2ccc([N+](=O)[O-])cc2)CC1	-7.4	0.1	0.1	-40.1*	4.1%	9.7
CCN(CC)S(=O)(=O)c1ccc(NC(=O)Nc2cccc(C(F)(F)F)c2)cc1	-1.4	1.8	-1.9	-31.9*	-5.8%	15.5
O=C(NCc1ccco1)c1ccc(S(=O)(=O)N2CCCc3ccccc32)cc1	-4.2	1.0	-3.0	-32.4*	0.0%	14.6
Cc1ccc(C(=O)NCc2ccco2)cc1[N+](=O)[O-]	-3.0	-0.3	1.7	-36.8*	0.9%	0.2
Cc1ccc2nc(-c3ccc(NC(=S)NC4CC(C)(C)NC(C)(C)C4)cc3)sc2c1	-3.4	0.3	0.5	-2.7	5.7%	41.0*
COc1ccccc1N=Nc1[nH]c2ccc(C)cc2c1O	-5.2	0.0	34.1*	-8.3	1.9%	0.8
CC1=C(C(=O)Nc2ccc(Cl)cc2)C(CC(C)C)n2nc(SCc3ccccc3C)nc2N1 (centres undefined)	-1.6	1.4	0.6	-3.4	4.0%	1.9
COc1ccc(C(C(=O)NCc2ccccc2)N(C(=O)Cn2nnc3ccccc32)c2cccc(OC)c2)cc1 (centres undefined)	-1.2	0.5	-0.5	2.1	0.8%	6.3
Cc1cc(=O)n(C(C)C(=O)NCc2ccccc2Cl)c2c1c(C)nn2-c1ccccc1 (centres undefined)	-5.3	-0.5	0.9	16.2	8.8%	2.0
CN(C)CCN(C)Cc1ccccc1Sc1cccc2ccccc12	-15.4	0.7	4.3	-36.3*	1.1%	51.2*
CCc1nc2ccccc2n1CCCCOc1cccc(C)c1	1.8	-1.7	-2.5	-7.0	0.0%	11.3
Cc1noc(C)c1C(=O)OCC(=O)c1ccc[nH]1	-3.7	0.5	1.9	1.8	3.9%	2.2
CC1CCC(C(C)C)C(OCC(O)CNC(C)c2ccccc2)C1 (centres undefined)	-0.7	-1.1	1.7	42.5	10.6%	32.8*
SMILES	D1 PAM	TRHR agonist	TRHR PAM	D1 antagonist	Epigenetic derep	D1 ag
CC1CCCN(CCOCCOc2ccc(Br)cc2Cl)C1 (centres undefined)	-9.6	-0.2	-0.1	-32.1*	1.0%	26.2
COc1ccc(Cl)cc1NC(=O)c1ncn(-c2ccccc2)n1	1.1	0.5	-4.5	5.3	1.0%	1.1
CN(C(=O)c1cc2nc(-c3ccc4c(c3)OCO4)cc(C(F)(F)F)n2n1)c1ccc(OC(F)(F)F)cc1	-1.5	0.8	-1.8	2.1	0.0%	-0.9
CS(=O)(=O)c1oc(-c2ccc(F)cc2)nc1S(=O)(=O)c1ccc(Cl)cc1	-1.4	0.6	48.7*	-6.3	?	0.9
COc1ccc(C2(O)CCN(CC(=O)Nc3nccs3)CC2)c(OC)c1	-19.6	-0.1	4.2	-30.5*	1.9%	1.8
O=C(Nc1ccc2c(c1)OCCO2)C1CCCN(S(=O)(=O)c2cccc3nsnc23)C1 (centres undefined)	38.0*	-0.5	19.2	-35.6*	-1.0%	0.1
Cc1cc(C)c2nc(SC(C)C(=O)NCC(=O)Nc3ccc(F)c(F)c3F)cc(C)c2c1 (centres undefined)	26.9	-1.7	-5.3	-6.8	1.0%	3.5
CCOC(=O)C1CCCN(C(=O)c2cc(-c3ccc(C)cc3)on2)C1 (centres undefined)	-9.4	-0.4	-4.2	-49.0*	1.8%	1.5
O=C(Nc1ccc(N2CCN(C(=O)c3ccccc3F)CC2)cc1)c1ncn[nH]1	0.3	-0.2	33.5*	3.2	-1.0%	2.4
Cc1ccc(OCC(=O)c2cc(C)n(Cc3cccs3)c2C)c([N+](=O)[O-])n1	-7.2	-0.3	39.1*	-7.2	-0.6%[10.1 µM]	11.8
Cn1c(=O)[nH]c(=O)c2c1nc(CN1CCN(c3ccccc3F)CC1)n2Cc1ccc(F)cc1	4.3	-0.8	1.6	26.3	-1.1%	-1.2
C=CCSC1=N/C(=C\c2ccsc2)C(=O)S1	-2.3	0.2	1.2	-4.1	3.7%	3.1
CC(=O)c1cccc(OCCN2C(=O)NC(C)(C)C2=O)c1	0.7	0.0	-6.2	-30.1*	2.0%	-0.1
CCN1c2cc(C)ccc2-n2cccc2C12CCN(C(=O)Nc1cc(OC)c(OC)c(OC)c1)CC2	0.9	0.3	6.8	8.8	0.7%	1.2
Cc1nn(CC(=O)NCCc2ccc(Cl)cc2Cl)c(C)c1[N+](=O)[O-]	-6.5	-1.4	9.5	-8.0	-1.0%	33.9*
Cc1ccc(NC(=O)NCc2c(-n3cccc3)sc3c2CCCC3)c(Cl)c1	-2.0	-1.0	-2.1	-12.1	-5.0%	0.2
COc1cccc(C(=O)Nc2nc(-c3nnn(-c4ccccc4C(F)(F)F)c3C)ns2)c1	-1.1	1.1	-2.0	-14.6	4.2%	3.7
CN(CCOc1ccc(Cl)c(Cl)c1)Cc1ccccc1	2.0	0.2	-1.3	1.8	.	0.7
CC(C)c1ccc(OC(=O)c2cccc(S(=O)(=O)N3CCN(C)CC3)c2)cc1	-12.0	-0.8	14.8	-28.4	.	8.6
